The list is not random: actives were taken first. Their share in the collection is about 19%.
IL-1B inflam inh = inflammasome signaling inhibition, IL-1 beta readout | AID 743279 | activity change, % at 57.5 µM | THP-1 LPS/ATP IL-1B secretion, AlphaLISA, 16 h; hits give low values | 360,000 compounds, 4.7% hits; in the data active = activity change below about -50%; inconclusive = mostly about -30% to -49%
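THP-1 cells pretreated 1 hr with compounds (up to 57.5 uM final), then stimulated with LPS (250 ng/mL final) plus ATP (1.25 mM final); secreted IL-1B measured by AlphaLISA after 16 hr, decreased signal indicating inhibition.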
HT1080 IDH1KD tx = HT-1080 IDH1 knockdown cell toxicity (counter line). AID 686971. 360,000 compounds, 2% hits. Potency, µM (doses to about 46.1 µM), for inactives: top-dose activity, negative = toxicity, usual class: cytotoxic. HT-1080 IDH1 knockdown viability, ATP luminescence, 48 h;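 note: potency is the fitted concentration of half-maximal effect; 0% = DMSO wells and -100% = cell-free medium wells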
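After a 2 h attachment period, IDH1KD HT-1080 cells took pin-transferred compound for 48 h at 37 °C; ATP-based luminescence after 10 min room-temperature reagent incubation reported viability.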
HT1080-NT tox = kills 2HG-producing HT-1080-NT fibrosarcoma cells; Potency, µM (doses to about 46.1 µM), for the others: at the top dose activity, negative = less viability, usual class: cytotoxic; AID 686970; 360,000 compounds, 1.6% hits; HT-1080-NT fibrosarcoma viability, CellTiter-Glo ATP luminescence, 48 h;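 note: NT is the 2HG producing partner of a matched IDH1 knockdown line; potency is the fitted concentration of half-maximal effect; 0% = DMSO-treated cells and -100% = media-only wells without cells; nearly all actives have a fitted effect of over 55% in size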
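Read-out is CellTiter-Glo luminescence after 10 minutes at room temperature, following 48 hours' compound treatment of HT-1080-NT cells (750 cells/well, RPMI, 5% FBS, 37 degrees C).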
TDP1 cell CPT = DT40-hTDP1 cell growth loss with CPT; chicken DT40 Tdp1-/-;hTDP1 cells + 20 nM CPT, ATP luminescence, 48 h; Potency, µM (titrated, usually from 46.2 µM), for the others: at the highest dose activity change, negative = growth inhibition, hits mostly inhibitors; 420,000 compounds, 12% hits; AID 686979; note: potency is the fitted concentration of half-maximal effect; nearly all actives have a fitted effect of over 55% in size
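Cell growth measured by CellTiter-Glo luminescence after a minimum 48 h, 37 C compound exposure with 20 nM CPT in Tdp1-knockout DT40 cells stably expressing hTDP1, seeded 400/well; qHTS titration format.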
TDP1 cell noCPT = qHTS for Inhibitors of human tyrosyl-DNA phosphodiesterase 1 (TDP1): qHTS in cells in absence of CPT; DT40 Tdp1-/- hTDP1 cells, no CPT, ATP luminescence, 48 h; Potency, µM (highest dose often 46.2 µM), for the others: top-dose activity change, negative = growth inhibition, most hits filed as inhibitors; 420,000 compounds, 15% hits; note: potency is the fitted concentration of half-maximal effect; nearly all actives have a fitted effect of over 55% in size
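Readout: luminescence from CellTiter-Glo after 30 min in the dark at RT. Cells: DT40 Tdp1-/- with stable hTDP1, 400/well. Exposure: compounds alone, ≥48 hr, 37 °C.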
* marks the source's active call; other numbers are inactive results; ? = inconclusive; . = not tested or not shown; [ ] = dose if it differs, or a comment. Unless noted, calls come from the whole dose curve; as a rule, active = well fitted curve in the direction sought with a large enough effect; inconclusive = small, poorly fitted or top-dose-only effect, or another doubt; inactive = no such curve, though single readings can be large; an effect the other way counts as inactive or inconclusive. Unless noted, % is set by controls: 0 for no effect and ±100 for the full control effect.

SMILES | IL-1B inflam inh | HT1080 IDH1KD tx | HT1080-NT tox | TDP1 cell CPT | TDP1 cell noCPT
COc1ccc(C(=O)N2CCCC(C)(C(=O)NS(=O)(=O)C3CC3)C2)c(OC)c1 (centres undefined) | 39 | 1% | 21% | 2.1µM* | 3.7µM*
COCCNC(=O)C(c1ccc(C)o1)N(C(=O)c1snc(C(N)=O)c1N)c1cc(C)cc(C)c1 (centres undefined) | ? | -22% | -5% | ? | ?
COc1cc(N2N=C(c3ccccc3)CC2c2ccccc2)c(C=O)cc1C=O (centres undefined) | 8 | 0% | -3% | ? | 18µM*
COc1ccccc1Nc1nnc(SCC(=O)Nc2nc(-c3ccc(F)cc3)cs2)s1 | 93 | ? | 23µM* | 15µM* | 13µM*
CCc1nc2ccc(C(=O)N(CC)CCN(C)C)cn2c1N(C)C(=O)C1CCCCC1 | 9 | 7% | 26% | 10% | 0%
COCCSc1nnc(NC(=O)c2ccc([N+](=O)[O-])cc2)s1 | -2 | 14% | 3% | 5% | -5%
Cc1ccc(NC(=S)NC2CCSc3ccccc32)cc1C (centres undefined) | -81* | -10% | -19% | 16µM* | ?
CCC(CC)CN1CCN=C1N(C)C | 9 | 11% | 14% | -2% | -13%
CN(Cc1cccnc1)C(=O)c1ccc(Cl)c(NS(=O)(=O)c2ccc(F)cc2)c1 | 9 | -8% | -6% | -18% | -14%
COc1ccc(Nc2nc(N)c([N+](=O)[O-])c(NCc3ccccc3)n2)cc1 | 36 | -15% | -22% | ? | 16µM*
O=C(CSc1nnc(NC(=O)c2ccc(F)cc2F)s1)NC1CCCC1 | 5 | -1% | -16% | -6% | -11%
Cc1ccc2c(c1)N(C)/C(=C/c1cccc[n+]1CCO)S2 | ? | ? | ? | 1.6µM* | 1.2µM*
COC(=O)C(CC(=O)c1ccc(Cl)cc1)c1ccccc1 (centres undefined) | -5 | -2% | 2% | ? | -29%
CCOC(=O)c1c(C)[nH]c(C)c1S(=O)(=O)N1CCCC(C(=O)NCc2ccc(Cl)cc2)C1 (centres undefined) | . | . | . | -19% | 0%
COc1ccc(-n2ncc(C(C)NS(=O)(=O)c3cc(C)sc3C)c2C)cc1 (centres undefined) | 25 | -7% | 0% | ? | 16µM*
O=C(NC(c1ccc(Cl)cc1)c1ccsc1)C1CCN(Cc2cccc(C(F)(F)F)c2)CC1 (centres undefined) | -70* | 0% | 3% | 4.1µM* | 4.1µM*
COc1ccc(Nc2ncc3c(n2)CC(c2ccc(C)cc2)CC3=O)cc1 (centres undefined) | -3 | -15% | -1% | ? | 8.2µM*
CN(C)c1ccc(N2C(=NC(=O)CC3CCCCC3)SC3CS(=O)(=O)CC32)cc1 (centres undefined) | -20 | 1% | 0% | -8% | 2%
C[C@@H](C(=O)NC1CCN(Cc2ccccc2)CC1)N1C(=O)N2CCc3c([nH]c4ccccc34)[C@@]2(C)C1=O | -18 | 1% | -2% | 23µM* | ?
CCCCCn1c(=S)[nH]c2cc(C(=O)N3CCCC3)ccc2c1=O | 28 | 4% | 24% | 2% | -10%
NC(=O)C1CCN(C(=O)COc2ccc(S(=O)(=O)NCc3ccccc3)cc2Cl)CC1 | 26 | 3% | 11% | ? | 8%
CCN1C(=NCCc2c[nH]c3ccccc23)N[C@@H](c2ccccc2)[C@H](C(=O)OC)[C@H]1C | 14 | -1% | -6% | 9.2µM* | 18µM*
CCN(c1ccccc1)S(=O)(=O)c1ccc(C(=O)NCC(=O)Nc2ccc(F)c(F)c2F)cc1 | -28 | ? | ? | 15µM* | 15µM*
Cc1ccccc1-c1noc(-c2ccc(N3CCN(C)CC3)c([N+](=O)[O-])c2)n1 | . | . | . | 16µM* | 13µM*
O=C(c1ccco1)N(Cc1cc2cc3c(cc2nc1N1CCOCC1)CCC3)CC1CCCO1 (centres undefined) | . | . | . | 13%[9.04 µM] | 1%
SMILES | IL-1B inflam inh | HT1080 IDH1KD tx | HT1080-NT tox | TDP1 cell CPT | TDP1 cell noCPT
CCOC(=O)c1c(C)nc2ccc(Cl)cc2c1-c1ccccc1 | -6 | ? | -22% | -20% | ?
Cc1ccc(NC(=O)C2c3ccccc3-c3ccccc32)cc1 | -2 | -5% | -5% | 6.5µM* | ?
COc1cc(C(=O)NCC(c2cccs2)N2CCOCC2)cc(Br)c1OCc1ccccc1 (centres undefined) | -8 | -9% | -25% | 9.2µM* | 9.2µM*
CC(=O)N1N=C2c3ccccc3CCC2C1c1cccs1 (centres undefined) | 41 | 2% | -2% | ? | ?
O=S(=O)(Nc1ccc(N=Nc2ccc(O)c3ccccc23)cc1)c1ccccc1 | -60* | ? | -22% | ? | ?
CCOC(=O)CC(=O)CSc1nc2ccc(C)cc2cc1C#N | 6 | 7.1µM* | ? | 1.2µM* | 0.73µM*
COc1cc(CN2CCN(Cc3cn(C)c4ccccc34)CC2CCO)cc(OC)c1 (centres undefined) | ? | 1% | 1% | ? | ?
CN(C)C=NC(=O)c1cc(C(=O)c2ccc(C(C)(C)C)cc2)c[nH]1 | 34 | -5% | -8% | ? | -21%
CC(=O)Nc1ccc(-c2csc(NNC(=O)c3ccc(C)cc3)n2)cc1 | -12 | 13% | 5% | 13µM* | 10µM*
COc1ccc(OCCn2cc(C=O)c3ccccc32)cc1 | -10 | -7% | -12% | ? | ?
Clc1cccc(-n2ncc3c(N4CCC(Cc5ccccc5)CC4)ncnc32)c1 | . | . | . | -15% | -3%
CC(=O)c1c(C)[nH]c(C(=O)CSc2nnc(-c3ccccc3)n2Cc2ccc3c(c2)OCO3)c1C | 18 | 23µM* | ? | ? | ?
N#Cc1ccncc1S(=O)c1ccc(Cl)cc1 (centres undefined) | -18 | 9% | 4% | 3% | 8%
Cc1nnc(SCC(=O)Nc2nc(-c3ccc(F)cc3)cs2)[nH]c1=O | 9 | 13% | 10% | -1% | -1%
CCCc1cc(=O)n2[nH]c(C)c(-c3ccc(OC)cc3)c2n1 | -12 | -1% | -1% | ? | -21%
Cc1ccccc1OCCC(=O)Nc1cc(S(=O)(=O)N2CCCCC2)ccc1N1CCN(C)CC1 | -9 | -15% | ? | ? | ?
Cc1ccc(S(=O)(=O)Nc2cccc(C(=O)N3CCOCC3)c2)c(C)c1NS(C)(=O)=O | 26 | 22% | 21% | 9% | 2%
O=C1NC[C@H](CCCCN2C[C@H](Cc3ccccc3)N(CCc3ccc(O)cc3)C(=O)C2=O)N(CCC2CCCCC2)C1=O | -57* | -22% | -26% | ? | ?
C[C@@H]1[C@H](O)C[C@@]23COC(=O)C2=CCC[C@@H]3[C@@]1(C)CC/C(=C/CO)CO | 21 | -9% | 17% | -7% | -10%
Cn1c(SCc2cccc(Cl)c2)nc(C(F)(F)F)cc1=O | -14 | ? | -3% | -5% | ?

Screening data: PubChem BioAssay, National Center for Advancing Translational Sciences (NCATS)
